Seven compounds from PubChem BioAssay (NCI) can be followed below.

This is part of a sample that, as a whole, favours compounds with a hit. Of some 83,000 tested, about 20% had one in any assay.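 Results are percent growth after 48 hours of single-concentration exposure. 100 means growth as in untreated cells, lower positive values show inhibition; negative values down to -100 show cell death.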 A number with no mark means an inactive call. Activity calls are given as the source filed them. Rule for the calls: active = growth percent below 10; inactive = the rest.

Some test systems named below: NCI-H23 lung; NCI-H226 lung; NCI-H322M lung; HOP-62 NSCLC; NCI-H460 lung; HOP-92 NSCLC; NCI-H522 lung; A549/ATCC NSCLC; 786-0 renal; COLO 205 colon; DU-145 prostate; K-562 leukemia; MALME-3M melanoma; MDA-MB-231 breast; RXF 393 renal; SF-268 CNS; SF-295 CNS; SF-539 CNS; UACC-257 melanoma; M14 melanoma.
Holding throughout (experiment): NCI-60 one-dose screen, 48 h (100 = growth as untreated, 0 = no growth, -100 = all killed)
Holding throughout (conditions): 10 µM unless noted

`CCCCC/C(=C\c1ccccc1)C1OC(C)C(C)O1` (stereo not given): the growth with NCI-H23 lung is 90.2%; in the assay on NCI-H226 lung, 83.4%; with NCI-H322M lung it was 112%; with HOP-62 NSCLC, 93.5%; in the assay with NCI-H460 lung, 107%; with HOP-92 NSCLC it was 95%. Also, the growth in the assay on NCI-H522 lung is 68.5%; in the assay with A549/ATCC NSCLC, 68.5%; in the assay with 786-0 renal, 91.2%; in the assay on COLO 205 colon, 106%; in the assay with DU-145 prostate, 103%; with K-562 leukemia it was 91.3%. Moreover, the growth in the assay with MALME-3M melanoma is 104%; with MDA-MB-231 breast, 99.7%; in the assay with RXF 393 renal, 102%; in the assay on SF-268 CNS, 95.3%; in the assay on SF-295 CNS, 104%; in the assay on SF-539 CNS, 99.7%. For the same compound, the growth in the assay with UACC-257 melanoma is 70.1%; in the assay on M14 melanoma it was 87.8%.

On to `CC[C@H](CC[C@@H](C)[C@H]1CC[C@H]2[C@@H]3/C(=C/c4cccnc4)C(=O)C4=CC(=O)CC[C@]4(C)[C@H]3CC[C@]12C)C(C)C`, for which the growth was 69.3% in the assay with NCI-H23 lung; 87.5% with NCI-H226 lung; 98.4% with NCI-H322M lung; 99.2% with HOP-62 NSCLC; 98.5% with NCI-H460 lung; 81.6% in the assay on HOP-92 NSCLC. The growth in the assay on NCI-H522 lung is 91%; in the assay with A549/ATCC NSCLC it was 54.4%; in the assay on 786-0 renal, 105%; in the assay with COLO 205 colon it was 113%; in the assay with DU-145 prostate, 103%; with K-562 leukemia it was 76.4%. For the same compound, the growth was 97.6% in the assay on MALME-3M melanoma; 95.2% with MDA-MB-231 breast; 91.2% with RXF 393 renal; 103% in the assay on SF-268 CNS; 86.5% in the assay on SF-295 CNS; 105% in the assay on SF-539 CNS. Moreover, the results for the growth with UACC-257 melanoma and with M14 melanoma were 87.8% and 88%, respectively.

As for `CC(=O)O[C@H]1CC[C@]2(C)[C@H]3C(=O)C=C4[C@@H]5C[C@](C)(C(=O)N6CCCNCC6)CC[C@]5(C)CC[C@@]4(C)[C@]3(C)CC[C@H]2C1(C)C`, the growth in the assay with NCI-H23 lung is 40.1%; with NCI-H226 lung it was 76.6%; in the assay with NCI-H322M lung, 19.8%; with HOP-62 NSCLC it was -50.4% (active); in the assay with NCI-H460 lung it was -83.8% (active); with HOP-92 NSCLC, 31.1%. For the same compound, the growth in the assay with NCI-H522 lung was 30%; in the assay on A549/ATCC NSCLC, -52.8% (active); in the assay with 786-0 renal, -71.9% (active); in the assay on COLO 205 colon, -87.7% (active); with DU-145 prostate, 4.85% (active); with K-562 leukemia it was -11.3% (active). Moreover, the growth in the assay on MALME-3M melanoma was -71.7% (active); in the assay with MDA-MB-231 breast it was -84.6% (active); in the assay with RXF 393 renal, -89.4% (active); with SF-268 CNS, 69.6%; with SF-295 CNS it was 60.2%; with SF-539 CNS, -92.9% (active). In addition, the growth was 75.7% with UACC-257 melanoma and 6.84% (active) in the assay on M14 melanoma.

As to `C#CCn1c(C)cc(C)c(C#N)c1=O`, the growth in the assay with NCI-H23 lung was 107%; with NCI-H226 lung, 114%; in the assay on NCI-H322M lung it was 103%; in the assay on HOP-62 NSCLC it was 109%; in the assay on NCI-H460 lung, 107%; in the assay with HOP-92 NSCLC, 98.3%. For the same compound, the growth is 103% in the assay with NCI-H522 lung; 104% with A549/ATCC NSCLC; 99.9% in the assay with 786-0 renal; 110% with COLO 205 colon; 110% with DU-145 prostate; 103% in the assay with K-562 leukemia. Besides, the growth in the assay with MALME-3M melanoma was 96.9%; in the assay on MDA-MB-231 breast, 101%; in the assay on RXF 393 renal, 124%; in the assay on SF-268 CNS it was 98.3%; in the assay with SF-295 CNS, 99.7%; in the assay on SF-539 CNS it was 97.7%. Further, the growth in the assay with UACC-257 melanoma is 103%; in the assay with M14 melanoma, 106%.

For `COC(=O)[C@]12CC[C@@H](C(/C=C/c3cccnc3)=N/O)[C@@H]1[C@H]1CC[C@@H]3[C@@]4(C)CC(=C/c5cccnc5)/C(=N/O)C(C)(C)[C@@H]4CC[C@@]3(C)[C@]1(C)CC2`, the growth is 43.1% with NCI-H23 lung; 13.7% with NCI-H226 lung; 76.5% with NCI-H322M lung; 60% with HOP-62 NSCLC; 36.8% in the assay with NCI-H460 lung; 54.4% in the assay on HOP-92 NSCLC. Also, the growth in the assay with NCI-H522 lung is 43.3%; in the assay on A549/ATCC NSCLC, 44.6%; in the assay with 786-0 renal it was 67.8%; in the assay with COLO 205 colon it was 18%; in the assay on DU-145 prostate, 55.6%; with K-562 leukemia, 24.9%. For the same compound, the growth with MALME-3M melanoma is 39.2%; with MDA-MB-231 breast it was 45.5%; in the assay with RXF 393 renal it was 67.1%; with SF-268 CNS, 56.7%; with SF-295 CNS it was 30.6%; in the assay with SF-539 CNS, 72.3%. The results for the growth with UACC-257 melanoma and in the assay with M14 melanoma were 59.1% and 19.3%, respectively.

With `N#CC1c2ccccc2-c2ccccc2N1C(=O)c1ccccc1` (stereo not given), the growth in the assay with NCI-H23 lung was 22.6%; in the assay on NCI-H226 lung, 17.8%; in the assay with NCI-H322M lung it was 57%; with HOP-62 NSCLC, 48.7%; in the assay on NCI-H460 lung, 18.1%; in the assay with HOP-92 NSCLC, 45.2%. Further, the growth with NCI-H522 lung is 14.5%; in the assay with A549/ATCC NSCLC, 31.8%; in the assay with 786-0 renal, 17%; with COLO 205 colon it was -1.39% (active); in the assay with DU-145 prostate, 11.9%; with K-562 leukemia it was 41.5%. In addition, the growth with MALME-3M melanoma was 84%; in the assay with MDA-MB-231 breast, 16.6%; with RXF 393 renal, 31.7%; in the assay with SF-268 CNS it was 34.4%; with SF-295 CNS, 4.01% (active); in the assay on SF-539 CNS, 0.949% (active). Besides, the growth in the assay with UACC-257 melanoma was 75.9%; in the assay on M14 melanoma, 2.12% (active).

`NCCn1cc(-c2nc(-c3c[nH]c4ncccc34)cs2)c2ccccc21`: the growth in the assay on NCI-H23 lung is 83%; in the assay on NCI-H226 lung, 70.6%; with NCI-H322M lung it was 74.6%; with HOP-62 NSCLC, 75.4%; with NCI-H460 lung, 89.8%; in the assay with HOP-92 NSCLC, 54.3%. For the same compound, the growth in the assay with NCI-H522 lung is 90.4%; in the assay with A549/ATCC NSCLC it was 76.8%; in the assay on 786-0 renal it was 89.8%; with COLO 205 colon, 96.7%; with DU-145 prostate, 99.5%; in the assay on K-562 leukemia it was 82.9%. Besides, the growth in the assay with MALME-3M melanoma was 73.8%; in the assay with MDA-MB-231 breast, 66.2%; with RXF 393 renal it was 84.9%; in the assay with SF-268 CNS, 84.7%; in the assay with SF-295 CNS, 105%; in the assay on SF-539 CNS, 90.2%. Besides, the growth with UACC-257 melanoma is 92.8%; in the assay on M14 melanoma it was 96.9%.
